Data from PubChem BioAssay AID504400 (The Scripps Research Institute Molecular Screening Center, 2011).
Values without a mark were called inactive. The rule behind the calls is not given here.

System: Imidazoline I2
Assay: CYP450 and receptor off-target profile – biochemical, Ricerca HitProfilingScreen, selectivity assay for S1P4 agonist project, late-stage follow-up (AID 504400)
Conditions: Ricerca radioligand binding/enzyme panel plus CYP450, Central, at 10 µM, stronger effect = higher value

Q: For `Clc1ccc(OCCOc2ccc(Br)nc2Br)c(Cl)c1`, which inhibition is on record?
A: 9%
